Many of the other results were omitted from the sample, so hits are more common in it than they were.
DUX4 txn inh = inhibitors of DUX4-driven ZSCAN4 reporter expression, primary screen, 293T cells, Gaussia and Italica luciferase. 293T-iDUX4 ZSCAN4-Gaussia luciferase reporter, 24 h; active compounds read low. activity change, negative = inhibition, % (test concentration not listed). 0.8% of 37,000 active. AID 1224904, 2016;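 active = mean inhibition of at least 10% in the main channel, exceeding the control channel by a set limit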;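 also: 0% = median of neutral control wells and -100% = median of positive control wells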
* marks the source's active call; other numbers are inactive results; ! = a repeat was not active.

SMILES	DUX4 txn inh
CC(C)(O)C#Cc1ccc([C@H]2[C@H]3CN(Cc4ccccc4F)CCCCN3[C@H]2CO)cc1	3
O=C(Nc1ccc(F)cc1)N1C[C@@H]2N[C@H](C1)C2c1ccc(-c2cccnc2)cc1 (stereo partly drawn)	-37*!
COc1cccc(CN2CC3(CCN(C)CC3)c3c([nH]c4cc(OC)ccc34)[C@@H]2CO)c1	-3
Cc1ccc(-c2ccc(C3[C@@H]4CN(Cc5ccccc5)C[C@H]3N4)cc2)cc1 (stereo partly drawn)	6
CN1C(=O)c2cc(NC(=O)c3cccc(F)c3)ccc2OC[C@H]2O[C@@H](CC(=O)NC3CCC3)CC[C@@H]21	-1
Cc1ccccc1-c1ccc([C@H]2[C@H](CO)N3CCCCN(S(=O)(=O)c4ccc(F)cc4)C[C@@H]23)cc1	-56*
COc1cccc(CN2CCCCN3[C@@H](CO)[C@@H](c4ccc(-c5ccccc5OC)cc4)[C@@H]3C2)c1	3
CN(C)CC(=O)Nc1ccc2c(c1)[C@@H]1C[C@H](CC(=O)NCc3ccc(-c4ccccc4)cc3)O[C@H](CO)[C@@H]1O2	-7
O=C(C1CC1)N1CCCCN2[C@@H](CO)[C@H](c3ccc(-c4cccc(F)c4)cc3)[C@@H]2C1	0
CN1[C@H](C(=O)NCc2ccncc2)[C@@H](CO)[C@@H]2Cn3c(ccc(-c4ccccc4F)c3=O)[C@@H]21	7
COc1ccc2c3c(n(C)c2c1)[C@@H](CO)N(CC1CC1)CC31CCN(C(C)=O)CC1	13
O=C(C[C@@H]1C[C@H]2c3cc(NC(=O)Nc4ccc(C(F)(F)F)cc4)ccc3O[C@H]2[C@H](CO)O1)NCCc1ccccc1	-47*
CCCN1[C@@H]2c3cccc(=O)n3C[C@H]1[C@H](CO)[C@H]2C(=O)Nc1ccccc1	3
COc1ccccc1C#Cc1ccc2c(c1)[C@@H]1[C@@H](CCN1C(=O)c1ccc(F)cc1)[C@H](CO)N2	-7
COc1cccc(S(=O)(=O)N2CCCCN3[C@H](CO)[C@H](c4ccc(C#CCC(C)C)cc4)[C@@H]3C2)c1	-49*
O=C(Cc1ccccc1)N1CC[C@@H]2[C@H]1c1cc(-c3ccc(F)cc3)ccc1N[C@@H]2CO	-24*
COc1ccc(NC(=O)N(C)C[C@@H]2Oc3ccc(NC(=O)Nc4cccc5ccccc45)cc3CC(=O)N([C@H](C)CO)C[C@H]2C)cc1	-2
COc1ccccc1-c1ccc([C@H]2[C@@H](CO)N3CCCCN(C(=O)NC4CCCC4)C[C@H]23)cc1	-23*
OC[C@@H]1[C@H](c2ccc(C#Cc3ccccc3)cc2)[C@@H]2CN(CC3CCOCC3)CCCCN12	8
O=C(NCCN1CCCC1)[C@@H]1[C@@H](CO)[C@@H]2Cn3c(cccc3=O)[C@H]1N2C(=O)NC1CCCC1	-2
O=C(Cc1ccncc1)N1C[C@@H]2N[C@H](C1)C2c1ccc(-c2ccccc2)cc1 (stereo partly drawn)	-3
O=C(C[C@@H]1CC[C@H]2[C@@H](COC[C@H](O)CN2S(=O)(=O)c2cccc(F)c2)O1)Nc1ccccc1	-6
COc1ccc2c3c([nH]c2c1)[C@H](CO)N(Cc1ccccc1F)CC31CCN(S(C)(=O)=O)CC1	10
COC(=O)C[C@H]1C=C[C@H](N)[C@H](CO)O1	6
CC(C)(O)C#Cc1ccc([C@@H]2[C@@H](CO)N3CCCCN(Cc4ccccc4F)C[C@@H]23)cc1	16
SMILES	DUX4 txn inh
COc1ccc(S(=O)(=O)N2C[C@H](O)COC[C@@H]3O[C@@H](CC(=O)NCCN4CCCCC4)CC[C@H]32)cc1	8
COc1ccc2c3c([nH]c2c1)[C@@H](CO)N(C(=O)CN1CCOCC1)CC31CN(Cc2ccccc2)C1	9
Cc1noc(C)c1NC(=O)Nc1cccc2c1O[C@H](CN(C)C(=O)Nc1ccc3c(c1)OCO3)[C@H](C)CN([C@H](C)CO)C2=O	-1
N#Cc1cccc(-c2ccc3c(c2)[C@@H]2[C@@H](CCN2Cc2cncnc2)[C@@H](CO)N3)c1	-5
CCC(=O)N1CCCCN2[C@@H](CO)[C@@H](c3ccc(-c4cccc(C#N)c4)cc3)[C@@H]2C1	15
CC(=O)N(C)C[C@@H]1Oc2cc(-c3ccc(C)cc3)ccc2S(=O)(=O)N([C@H](C)CO)C[C@H]1C	0
O=C(Nc1ccccc1F)N1CCCCN2[C@H](C1)[C@H](c1ccc(C#Cc3cccnc3)cc1)[C@@H]2CO	-10
COc1cccc(C#Cc2ccc3c(c2)[C@@H]2[C@@H](CCN2C(=O)c2ccccc2F)[C@@H](CO)N3)c1	8
O=C(C[C@@H]1CC[C@@H]2[C@H](COC[C@@H](O)CN2C(=O)c2ccccn2)O1)NC1CCC1	10
O=C(NC1CCCCC1)N1CC2(C1)[C@H](c1ccccc1)[C@H](CO)N2CC1CCCC1	-26*
O=C(NCc1cc(F)cc(F)c1)[C@@H]1[C@@H](CO)[C@@H]2Cn3c(cccc3=O)[C@H]1N2C(=O)c1ccccn1	12
C[C@H](O)C#Cc1ccc([C@@H]2[C@@H](CO)N3CCCCN(C(=O)c4ccc5c(c4)OCO5)C[C@@H]23)cc1	-6
C[C@@H](C(=O)N(C)C[C@@H]1OCc2ccccc2-c2ccccc2C(=O)N([C@@H](C)CO)C[C@@H]1C)c1ccccc1	-9
COc1cccc(S(=O)(=O)N2CCCCN3[C@H](CO)[C@@H](c4ccc(-c5cccnc5)cc4)[C@H]3C2)c1	-8
CC=Cc1ccc2n(c1=O)C[C@H]1N[C@@H]2[C@@H](C(=O)NCc2ccc3c(c2)OCO3)[C@@H]1CO (mixture of isomers)	-1
COc1ccccc1CNC(=O)C[C@@H]1C[C@@H]2c3cc(NC(=O)CN(C)C)ccc3O[C@@H]2[C@@H](CO)O1	6
c1ncc(-c2ccc(C3[C@@H]4CN(Cc5ccc6c(c5)OCO6)C[C@H]3N4)cc2)cn1 (stereo partly drawn)	-4
CN1c2ccc(-c3cccc(F)c3)cc2[C@@H]2[C@@H](CCN2C(=O)C2CCOCC2)[C@@H]1CO	8
Cc1noc(C)c1NC(=O)Nc1ccc2c(c1)C(=O)N([C@@H](C)CO)C[C@H](C)[C@@H](CN(C)S(=O)(=O)c1cn(C)cn1)OCCCC[C@H](C)O2	1
OC[C@H]1[C@H](c2ccc(C#Cc3ccccc3F)cc2)[C@@H]2CN(CC3CCOCC3)CCCCN12	-13*
N#Cc1ccc(-c2ccc([C@@H]3[C@@H]4CN(Cc5cocn5)C[C@H]3N4)cc2)cc1	-75*
Cc1ccccc1-c1ccc([C@@H]2[C@@H](CO)N3CCCCN(S(=O)(=O)c4ccc(F)cc4)C[C@H]23)cc1	-40*
O=C1NCCCOCc2cn(nn2)CC[C@H]1Cc1ccc(-c2ccccc2)cc1	2
Cc1ccccc1-c1ccc([C@@H]2[C@@H](CO)N3CCCCN(S(=O)(=O)Cc4ccccc4)C[C@H]23)cc1	-45*
O=C(Nc1ccccc1F)N1CCCCN2[C@H](C1)[C@H](c1ccc(/C=C/c3ccccc3)cc1)[C@@H]2CO	3
CC(=O)N(C)C[C@H]1Oc2cc(-c3ccc(C)cc3)ccc2S(=O)(=O)N([C@H](C)CO)C[C@H]1C	-1
C[C@H](CO)N1C[C@H](C)[C@@H](CN(C)Cc2ccc(C(F)(F)F)cc2)OCc2cnnn2CCCC1=O	6
O=C(c1ccncc1)N1CC2(C1)[C@H](c1ccccc1)[C@H](CO)N2CC1CCCC1	-5
N#C[C@H]1[C@@H](c2ccccc2-c2ccccc2F)[C@H](CO)N1C(=O)c1cccc(F)c1	0
COc1ccccc1-c1ccc(C2[C@@H]3CN(Cc4cccc(F)c4)C[C@H]2N3)cc1 (stereo partly drawn)	-48*

Assay outcomes (PubChem)
